hgDAF12 agonist = agonists of H. glycines DAF-12 nuclear receptor; HEK293 GAL4-hgDAF12 UAS-luciferase reporter, agonist luminescence; normalized to butyrate control; activation, % at 6.8 µM; 370,000 tested, 1.8% active; AID 687014;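 active = activation above a cutoff set at the mean of all screened compounds plus 3 SD, cut at about 10% in these data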;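 also: 0% = DMSO wells and 100% = sodium butyrate wells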
FXN GAA850 act = frataxin GAA850 promoter activation. HEK293 lucGAA850 FXN promoter luciferase reporter, 24 h; percent of 10 µM SAHA response. activation, % at 6 µM. 360,000 tested, 0.56% active;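 active = activation above the average of all compounds screened plus 3 SD, cutoff fixed separately per campaign, cut at about 7.5% in these data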;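 also: 0% = DMSO wells and 100% = 10 µM SAHA wells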
hcDAF12 agonist = H. contortus DAF-12 activation, primary screen; activation, % at 6.8 µM; 370,000 tested, 1.4% active; HEK293 hcDAF-12 lit1-tk-luc reporter, luminescence; 0% DMSO, 100% Δ7-dafachronic acid;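 active = activation above the mean of all tested compounds plus 3 SD, cut at about 5.5% in these data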;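 also: 100% = response to 3 µM Δ7-dafachronic acid high control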
ssDAF-12 act = activates DAF-12 receptor from parasite S. stercoralis. AID 652126. 370,000 tested, 1% active. HEK293 ssDAF-12/GRIP1 lit1-tk-luc reporter, luminescence; % of 3 µM dafachronic acid response. activation, % at 6.8 µM;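 active = activation above the mean over all tested compounds plus 3 SD, cut at about 0.9% in these data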;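 also: 0% = DMSO-only wells and 100% = 3 µM delta7-dafachronic acid wells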
DAX1 inh-1 = blocks DAX1 repression of SF-1 activated StAR promoter | inhibition, % at 6.8 µM | 370,000 tested, 1.1% active | HEK293T StAR-luciferase reporter, SF-1/DAX-1 repression relief;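 active = inhibition above the mean over all tested compounds plus 3 SD, cut at about 3.6% in these data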;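 also: 0% = DAX-1 cells with DMSO and 100% = cells lacking DAX-1 with DMSO; higher inhibition means more luminescence from relief of DAX-1 repression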
DAX1 inh-2 = NR0B1 (DAX1) inhibition. HEK293 Gal4-DAX1 luciferase reporter, luminescence. inhibition, % at 6.75 µM. 340,000 tested, 0.99% active;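 active = inhibition above the mean over all tested compounds plus 3 SD, cut at about 4.2% in these data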;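 also: 0% = DAX1-transfected cells with DMSO and 100% = empty-vector control cells with DMSO; inhibition shows as a rise in luminescence from relieved DAX1 repression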
Target sequence (P51843 207-470 limits assumed): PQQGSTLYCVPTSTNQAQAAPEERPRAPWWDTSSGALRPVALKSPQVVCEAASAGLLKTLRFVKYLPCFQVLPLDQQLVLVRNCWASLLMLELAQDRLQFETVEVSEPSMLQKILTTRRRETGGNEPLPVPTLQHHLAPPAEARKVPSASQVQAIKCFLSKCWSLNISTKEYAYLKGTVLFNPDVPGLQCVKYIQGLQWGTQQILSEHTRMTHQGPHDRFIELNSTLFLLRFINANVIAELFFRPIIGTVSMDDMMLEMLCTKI
DAX1 conf = NR0B1 (human) inhibition, confirmation; shares compounds with DAX1 inh-1; HEK293T StAR-promoter luciferase reporter, SF-1/DAX-1 repression; inhibition, % at 6.8 µM; 2,400 tested, 87% active;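 active = inhibition above the average of every tested compound plus 3 SD, cut at about 3.8% in these data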;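 also: 0% = DAX-1 cells with DMSO and 100% = no DAX-1 control cells with DMSO; active compounds raise luminescence by relieving repression of the StAR reporter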
Target sequence (P51843 whole entry, looked up): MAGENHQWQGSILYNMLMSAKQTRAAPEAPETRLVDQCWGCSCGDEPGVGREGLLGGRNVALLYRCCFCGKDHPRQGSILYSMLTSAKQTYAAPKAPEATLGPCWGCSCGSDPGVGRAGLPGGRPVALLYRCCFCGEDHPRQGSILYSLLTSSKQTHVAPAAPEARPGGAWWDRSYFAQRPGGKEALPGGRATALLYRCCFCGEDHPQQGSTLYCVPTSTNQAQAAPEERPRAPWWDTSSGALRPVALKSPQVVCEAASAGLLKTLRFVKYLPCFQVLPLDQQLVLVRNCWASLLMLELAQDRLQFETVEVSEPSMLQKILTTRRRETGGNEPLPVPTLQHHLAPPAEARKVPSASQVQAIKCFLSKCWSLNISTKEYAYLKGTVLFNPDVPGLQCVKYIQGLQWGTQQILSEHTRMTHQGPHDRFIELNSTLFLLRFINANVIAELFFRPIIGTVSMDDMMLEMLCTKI
SF1 mutant ctr = counter-screen for DAX1 inhibitors: nonselective inhibitors with SF-1 AF2 mutant | shares compounds with DAX1 inh-1 | HEK293 StAR-luciferase, luminescence | inhibition, % at 6.8 µM | 2,400 tested, 78% active;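 active = inhibition above the mean of all tested compounds plus 3 SD, cut at about 3% in these data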;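 also: 0% = DAX-1 transfected cells with DMSO and 100% = cells without DAX-1 with DMSO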
LXRb hcDAF ctr = activates human LXR-beta, counter-screen for hcDAF-12 agonists; shares compounds with hcDAF12 agonist; HEK293 Gal4-LXR tk-luc reporter, luminescence, 24 h; normalized: DMSO 0%, positive control 100%; activation, % at 6.8 µM; 3,400 tested, under 10 active;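 active = mean percent activation of the reporter above a cutoff set as the average over tested compounds plus their standard deviation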
hcDAF12 ag = confirmation of H. contortus DAF-12 agonists | shares compounds with hcDAF12 agonist | HEK293 hcDAF-12 lit1-tk-luc reporter, luminescence; % of Δ7-dafachronic acid response | activation, % at 6.8 µM | 3,400 tested, 61% active | AID 743032;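 active = mean activation across triplicate tests above the threshold derived from the earlier primary screen, cut at about 5.5% in these data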;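 also: 0% = DMSO only wells and 100% = 3 µM Δ7-dafachronic acid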
* marks the source's active call; other numbers are inactive results; · = no result given. Only some compounds are listed: those with a hit (about 4.5% of all), similar ones and a draw of the others.

SMILES | hgDAF12 agonist | FXN GAA850 act | hcDAF12 agonist | ssDAF-12 act | DAX1 inh-1 | DAX1 inh-2 | DAX1 conf | SF1 mutant ctr | LXRb hcDAF ctr | hcDAF12 ag
COC(=O)N1C[C@H](OC)[C@H]2C[C@@H]1c1ccccc1O2 | 0 | · | -2 | -1 | 1 | · | · | · | · | ·
Cc1ccc(C(=O)N=c2sccn2C)cc1C | 12* | 4 | 14* | 1.6* | 10* | 1 | 11* | 7.2* | 1 | 11*
O=C(N/N=C/c1ccc(Br)cc1)c1ccc(F)cc1 | 3 | 4 | 1 | -1 | 0 | 0 | · | · | · | ·
O=C1c2ccccc2S(=O)(=O)N1CC1CC(c2ccccc2Cl)=NO1 (configuration not stated) | 15* | 4 | 8.7* | 1 | 5.5* | 3 | 11* | 8.1* | 1 | 13*
Nc1[nH]n(-c2ccccc2)c(=O)c1N=Nc1ccc2c(c1)OCCO2 | 15* | 2 | 9.4* | 2.1* | 5.0* | -1 | 13* | 6.0* | 2 | 12*
CCC(=O)Nc1nc2cc(OC)ccc2s1 | 9 | 1 | 0 | -1 | 1 | 4 | · | · | · | ·
Cc1ccc(-c2cc(-c3ccccc3)no2)c(O)c1 | 11* | 1 | 16* | 3.1* | 6.8* | -2 | 14* | 3.7* | 2 | 19*
Cc1cc(C(=O)N/N=C/c2ccccn2)n[nH]1 | 2 | 2 | 2 | 0 | 1 | 0 | · | · | · | ·
Cc1cc(C(=O)NC2CCC(C)CC2)c(C)o1 (configuration not stated) | 8 | 4 | 13* | 0 | 7.5* | 3 | 14* | 6.7* | 1 | 7.7*
Cc1cccn2c(=O)c3cc(C(=O)N4CCN(Cc5ccccc5)CC4)sc3nc12 | 2 | 2 | 4 | -1 | -1 | -1 | · | · | · | ·
O=C1C(C=Nc2ccccc2O)=C(O)c2ccccc21 | 16* | 3 | 20* | 2.0* | 5.9* | 0 | 12* | 5.1* | 2 | 19*
Cc1ccccc1-c1cc(-c2ccccc2O)on1 | 22* | 5 | 22* | 3.4* | 4.8* | 2 | 15* | 12* | 2 | 20*
COC(=O)[C@@]12CCCCC3=C1N(CCC3)C(=O)[C@H]2CC(=O)NCCC(C)C | -1 | · | -2 | -1 | -1 | · | · | · | · | ·
COc1ccc2oc(C(=O)Nc3ccccn3)c(C)c2c1 | 21* | 1 | 18* | 1.1* | 13* | 0 | 12* | 6.1* | 2 | 18*
Cc1ccc(Nc2n[nH]c(C)c2[N+](=O)[O-])c(C)c1 | 9 | 6 | 4 | -1 | 2 | 0 | · | · | · | ·
Oc1ccccc1-c1cc(-c2ccccc2)no1 | 15* | 5 | 22* | 4.8* | 6.2* | 4 | 20* | 14* | 2 | 19*
COc1cc2c(cc1NC(=O)CSc1nnc(-c3ccccc3F)n1-c1ccc(C)cc1)oc1ccccc12 | 5 | · | 2 | -1 | 1 | · | · | · | · | ·
CN(Cc1ccco1)C(=O)CN1C(=O)C2(OCCCO2)c2ccccc21 | 1 | · | -1 | -1 | 2 | · | · | · | · | ·
Cc1csc(NC(=O)c2cncc(Br)c2)n1 | 11* | 1 | 6.8* | 0 | 5.2* | 0 | 13* | 7.8* | 1 | 4
CC(C)(C)OC(=O)N1CCC[C@@H]1C(=O)N1CCC[C@@H]1C(=O)NCc1ccccc1 | -1 | · | -2 | -1 | -1 | · | · | · | · | ·
O=S1(=O)c2c(cccc2N2CCC[C@H]2CO)OCCCN1C1CC1 | 3 | · | 0 | 0 | -1 | · | · | · | · | ·
CC(C)Cc1cc(C(=O)Nc2ccc3c(c2)OCO3)no1 | 13* | 4 | 7.5* | 1.5* | 7.3* | 2 | 14* | 7.2* | 1 | 4
CC(C)(C)c1ccc(Nc2n[nH]c3ccccc23)cc1 | 28* | · | 13* | 2.9* | 11* | · | 12* | 4.6* | 2 | 20*
Cc1cccc(NC(=O)Nc2cccc(F)c2)n1 | 8 | 4 | 3 | 0 | 0 | 1 | · | · | · | ·
COc1cccc(OCCCCSc2ncccn2)c1 | 2 | 0 | -1 | -1 | 1 | -1 | · | · | · | ·
SMILES | hgDAF12 agonist | FXN GAA850 act | hcDAF12 agonist | ssDAF-12 act | DAX1 inh-1 | DAX1 inh-2 | DAX1 conf | SF1 mutant ctr | LXRb hcDAF ctr | hcDAF12 ag
COc1ccc2sc(NCc3ccccc3)nc2c1 | 6 | 3 | 7.1* | 0 | 6.5* | 1 | 7.1* | 6.6* | 1 | 4
C=CCC12C=C(OC)C(=O)C(C1=O)C1c3ccccc3CC12 (configuration not stated) | 1 | · | 1 | -1 | 0 | · | · | · | · | ·
O=C(O)c1ccccc1NC(=O)C(Cc1ccccc1)N1C(=O)c2ccccc2C1=O (configuration not stated) | 0 | 1 | 2 | -2 | 0 | 0 | · | · | · | ·
COc1ccc(OCc2cc(C(=O)NC(C)Cn3cncn3)no2)c(Cl)c1 (configuration not stated) | 11* | 4 | 6.7* | 0.9* | 6.0* | 2 | 3 | 1 | 0 | 6.8*
Oc1ccc(Cl)cc1N=Nc1ccccc1 | 3 | 1 | -2 | -1 | 0 | 0 | · | · | · | ·
CC(C)Oc1cccc(C(=O)Nc2ccc(Br)cc2F)c1 | 17* | 5 | 7.4* | 0 | 6.6* | 4.7* | 15* | 8.4* | 1 | 4
CNc1ccc(C=C2C=Cc3ccccc32)cc1 | 15* | 2 | 9.1* | 1 | 7.3* | 4.7* | 17* | 7.2* | 2 | 11*
Cc1ccc(/C=N/Nc2cccc(C(=O)O)c2)s1 | 27* | 4 | 12* | 2.5* | 8.3* | -4 | 17* | 8.5* | 2 | 14*
COc1ccc(N=CC2=C(O)c3ccccc3C2=O)cc1 | 11* | -2 | 13* | 1.1* | 6.0* | -2 | 3 | -1 | 1 | 6.1*
c1ccc(-c2csc(Nc3ccc4c(c3)OCO4)n2)cc1 | 21* | · | 17* | 2.6* | 22* | · | 14* | 7.8* | 2 | 17*
Cc1ccc(S(=O)(=O)N2CCC(C(=O)NCc3ccccc3CN3CCCC3)CC2)cc1 | -1 | 1 | 0 | -1 | -1 | 0 | · | · | · | ·
O=S(=O)(c1ccc(S(=O)(=O)N2CCCC2)cc1)N1CCCCCC1 | -1 | 0 | -1 | -1 | 0 | -1 | · | · | · | ·

Source: PubChem (The Scripps Research Institute Molecular Screening Center)
